Several values for one entry are separate records, joined by “and”; a condition that tells them apart may be missing. Equal values may be shown once. About 2,000 (36%) of roughly 5,500 compounds were called active. Roughly 18% stayed inconclusive and do not appear here. No stated cut-off is given here; in the data, active means normalized growth mostly below about 0.91 (no sharp cut-off); inconclusive means no clear call, values can overlap the other calls; inactive means mostly above about 0.92. The list shows a part of the results.
Assay: chemical genetic growth profiling, strain panel (AID 1159580);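 further: tested at 20 µM; growth read once vehicle control cultures reached saturation at 30 °C; 1 = growth at the plate median or of vehicle wells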
Conditions: S. cerevisiae deletion strains, growth OD

Measured: normalized growth

OCC(O)C(O)C(O)CO (stereo unspecified)
inactive: locus YAL021C, strain ccr4, stronger effect = lower value 1.01 | locus YAL026C, strain drs2, stronger effect = lower value 1.02 and 1.01 | locus YAL030W, strain snc1, stronger effect = lower value 1.03 and 0.992 | locus YBL061C, strain skt5, stronger effect = lower value 1.02 and 0.994 | locus YBR009C, strain hhf1, stronger effect = lower value 1.02 and 0.989 | locus YBR021W, strain FUR4, stronger effect = lower value 1.07 | locus YBR023C, strain chs3, stronger effect = lower value 1.03 and 0.999 | locus YBR171W, strain sec66, stronger effect = lower value 1.06 and 0.99 | locus YBR229C, strain ROT2, stronger effect = lower value 0.964 | locus YBR231C, strain swc5, stronger effect = lower value 1.03 and 0.994 | locus YBR279W, strain paf1, stronger effect = lower value 1.01 and 0.998 | locus YCL011C, strain gbp2, stronger effect = lower value 1.03 and 1.01 | locus YCL016C, strain dcc1, stronger effect = lower value 1.03 and 0.99 | locus YCL029C, strain bik1, stronger effect = lower value 0.985 | locus YCL061C, strain MRC1, stronger effect = lower value 1.03 | locus YCL069W, strain vba3, stronger effect = lower value 1.03 and 0.994 | locus YCR088W, strain abp1, stronger effect = lower value 1.02 and 0.991 | locus YDL005C, strain med2, stronger effect = lower value 1.03 and 0.984 | locus YDL035C, strain GPR1, stronger effect = lower value 1.04 | locus YDL040C, strain nat1, stronger effect = lower value 1.02 and 1 | locus YDL074C, strain BRE1, stronger effect = lower value 1.12 | locus YDL101C, strain DUN1, stronger effect = lower value 0.996 | locus YDL134C, strain PPH21, stronger effect = lower value 1.01 | locus YDL185W, strain tfp1, stronger effect = lower value 0.982 | locus YDL192W, strain arf1, stronger effect = lower value 1.02 | locus YDR001C, strain nth1, stronger effect = lower value 1.02 | locus YDR069C, strain doa4, stronger effect = lower value 1.02 and 0.976 | locus YDR101C, strain arx1, stronger effect = lower value 1.05 | locus YDR137W, strain rgp1, stronger effect = lower value 1.09 and 0.983 | locus YDR159W, strain sac3, stronger effect = lower value 1.03 and 1 | locus YDR162C, strain NBP2, stronger effect = lower value 0.971 | locus YDR195W, strain ref2 1.04 and 0.983 | locus YDR297W, strain sur2, stronger effect = lower value 1.02 and 1.01 | locus YDR318W, strain mcm21, stronger effect = lower value 0.992 | locus YDR334W, strain swr1, stronger effect = lower value 1.02 and 1 | locus YDR335W, strain msn5, stronger effect = lower value 1.02 and 0.999 | locus YDR388W, stronger effect = lower value 0.995 | locus YDR392W, strain spt3, stronger effect = lower value 1.02 and 0.998 | locus YDR502C, strain sam2, stronger effect = lower value 0.995 | locus YEL003W, strain gim4, stronger effect = lower value 1.03 and 1 | locus YEL037C, strain rad23, stronger effect = lower value 1.01 and 1 | locus YEL061C, strain CIN8 (second series), stronger effect = lower value 1.03 and 0.998 | locus YEL061C, strain CIN8, stronger effect = lower value 1.01 | locus YER015W, strain faa2, stronger effect = lower value 1.02 and 1 | locus YER016W, strain bim1, stronger effect = lower value 1.03 and 0.982 | locus YER110C, stronger effect = lower value 0.983 | locus YER111C, strain swi4, stronger effect = lower value 1.05 and 0.999 | locus YER155C, strain BEM2 (second series), stronger effect = lower value 1.05 and 0.987 | locus YER155C, strain BEM2, stronger effect = lower value 1 | locus YER167W, strain BCK2, stronger effect = lower value 1.01 | locus YFR010W, strain ubp6, stronger effect = lower value 1.02 and 1 | locus YGL078C, strain dbp3, stronger effect = lower value 1.01 | locus YGL086W, strain mad1, stronger effect = lower value 1.05 | locus YGL167C, strain pmr1, stronger effect = lower value 1.04 and 1 | locus YGL173C, strain kem1, stronger effect = lower value 1.03 and 0.996 | locus YGL227W, strain vid30, stronger effect = lower value 1.02 and 0.98 | locus YGL240W, strain doc1, stronger effect = lower value 1.03 and 1.01 | locus YGL248W, strain PDE1, stronger effect = lower value 0.999 | locus YGL253W, strain hxk2, stronger effect = lower value 1.02 and 1.01 | locus YGR135W, strain pre9, stronger effect = lower value 0.984 | locus YGR229C, strain SMI1, stronger effect = lower value 1.04 | locus YGR252W, strain gcn5, stronger effect = lower value 1.06 | locus YHR013C, strain ard1, stronger effect = lower value 1.04 and 0.994 | locus YHR027C, strain rpn1, stronger effect = lower value 1.03 and 0.991 | locus YHR030C, strain SLT2, stronger effect = lower value 1.03 and 1.02 | locus YHR079C, strain IRE1 (second series), stronger effect = lower value 0.994 | locus YHR079C, strain IRE1, stronger effect = lower value 1.02 and 1.05 | locus YHR094C, strain hxt1, stronger effect = lower value 0.982 | locus YHR129C, strain ARP1, stronger effect = lower value 1.02 | locus YHR142W, strain chs7, stronger effect = lower value 1.04 and 1.02 | locus YHR200W, strain rpn10, stronger effect = lower value 1 | locus YIL066C, strain RNR3, stronger effect = lower value 1.02 | locus YIL073C, strain SPO22, stronger effect = lower value 1.07 | locus YIL125W, strain kgd1, stronger effect = lower value 0.997 | locus YIR030C, strain dcg1, stronger effect = lower value 1 | locus YJL092W, strain hpr5, stronger effect = lower value 1.03 and 1 | locus YJL095W, strain BCK1 (second series), stronger effect = lower value 1.01 and 0.999 | locus YJL095W, strain BCK1, stronger effect = lower value 1.04 and 1.03 | locus YJL115W, strain asf1, stronger effect = lower value 1.04 and 0.983 | locus YJL129C, strain trk1, stronger effect = lower value 1.05 and 0.992 | locus YJL134W, strain LCB3, stronger effect = lower value 0.993 | locus YJL154C, strain vps35, stronger effect = lower value 1.02 and 0.991 | locus YJL164C, strain tpk1, stronger effect = lower value 1.03 and 0.996 | locus YJL166W, strain qcr8, stronger effect = lower value 1.03 and 1.01 | locus YJL168C, strain set2, stronger effect = lower value 0.998 | locus YJL187C, strain SWE1 (second series), stronger effect = lower value 0.995 | locus YJL187C, strain SWE1, stronger effect = lower value 1.04 and 0.996 | locus YJR043C, strain POL32, stronger effect = lower value 1.05 | locus YJR066W, strain TOR1, stronger effect = lower value 0.962 and 0.981 | locus YKL009W, strain mrt4, stronger effect = lower value 1.06 | locus YKL068W, stronger effect = lower value 0.987 | locus YKL085W, strain MDH1 (second series), stronger effect = lower value 1.01 | locus YKL085W, strain MDH1, stronger effect = lower value 1.01 | locus YKL160W, strain elf1, stronger effect = lower value 1.02 and 0.994 | locus YKL190W, strain CNB1, stronger effect = lower value 0.996 | locus YKR001C, strain vps1, stronger effect = lower value 1.02 | locus YKR026C, strain gcn3, stronger effect = lower value 1.03 and 0.989 | locus YKR091W, strain srl3, stronger effect = lower value 1.02 and 0.991 | locus YLL001W, strain dnm1, stronger effect = lower value 1.03 and 1 | locus YLL026W, stronger effect = lower value 1.03 and 0.991 | locus YLL041C, strain sdh2, stronger effect = lower value 1.02 and 0.993 | locus YLR027C, strain aat2, stronger effect = lower value 1.03 and 0.975 | locus YLR039C, strain RIC1, stronger effect = lower value 1.07 | locus YLR058C, strain SHM2, stronger effect = lower value 1 | locus YLR102C, strain apc9, stronger effect = lower value 0.992 | locus YLR113W, strain HOG1, stronger effect = lower value 1.02 and 1.06 | locus YLR221C, strain rsa3, stronger effect = lower value 1.03 and 0.996 | locus YLR258W, strain gsy2, stronger effect = lower value 1.01 and 1 | locus YLR262C, strain YPT6 (second series), stronger effect = lower value 1.05 and 1.02 | locus YLR262C, strain YPT6, stronger effect = lower value 1.02 | locus YLR268W, strain sec22, stronger effect = lower value 1.03 | locus YLR320W, strain mms22, stronger effect = lower value 1.03 and 1.01 | locus YLR330W, strain CHS5, stronger effect = lower value 1.01 | locus YLR342W, strain FKS1 (second series), stronger effect = lower value 1.16 | locus YLR342W, strain FKS1, stronger effect = lower value 1.03 and 0.995 | locus YLR357W, strain rsc2, stronger effect = lower value 1.06 and 0.993 | locus YLR370C, strain arc18, stronger effect = lower value 1.02 and 0.986 | locus YLR371W, strain rom2, stronger effect = lower value 1 | locus YLR384C, strain iki3, stronger effect = lower value 1.03 and 0.966 | locus YLR418C, strain cdc73, stronger effect = lower value 1.05 | locus YML016C, strain PPZ1, stronger effect = lower value 1 | locus YML032C, strain rad52, stronger effect = lower value 0.996 | locus YML120C, strain ndi1, stronger effect = lower value 1.03 and 1 | locus YML124C, strain tub3, stronger effect = lower value 0.99 | locus YMR058W, strain fet3, stronger effect = lower value 1.02 and 1 | locus YMR078C, strain ctf18, stronger effect = lower value 0.998 | locus YMR125W, strain sto1, stronger effect = lower value 1.02 and 1 | locus YMR129W, stronger effect = lower value 1.03 and 0.992 | locus YMR205C, strain PFK2, stronger effect = lower value 1.05 and 0.988 | locus YMR223W, strain ubp8, stronger effect = lower value 1 | locus YMR231W, strain pep5, stronger effect = lower value 1.01 | locus YMR263W, strain SAP30, stronger effect = lower value 1.01 | locus YMR307W, strain GAS1, stronger effect = lower value 1.2 | locus YNL067W, strain RPL9B, stronger effect = lower value 0.991 | locus YNL071W, strain lat1, stronger effect = lower value 1.02 and 1.01 | locus YNL128W, strain TEP1, stronger effect = lower value 1.02 | locus YNL183C, strain NPR1, stronger effect = lower value 0.969 and 0.984 | locus YNL209W, strain ssb2, stronger effect = lower value 1.01 and 0.988 | locus YNL233W, strain BNI4, stronger effect = lower value 1.02 | locus YNL248C, strain rpa49, stronger effect = lower value 1.03 and 1.02 | locus YNL250W, strain rad50, stronger effect = lower value 1 | locus YNL271C, strain bni1, stronger effect = lower value 1.01 | locus YNL298W, strain CLA4, stronger effect = lower value 1.02 | locus YNL307C, strain MCK1, stronger effect = lower value 0.997 | locus YNL322C, strain KRE1 (second series), stronger effect = lower value 1.03 and 0.99 | locus YNL322C, strain KRE1, stronger effect = lower value 1.01 | locus YNR049C, strain mso1, stronger effect = lower value 1.02 and 0.994 | locus YNR052C, strain pop2, stronger effect = lower value 1.01 | locus YOL012C, strain htz1 0.9 | locus YOL147C, strain pex11, stronger effect = lower value 0.994 | locus YOR001W, strain rrp6, stronger effect = lower value 1.01 and 0.998 | locus YOR061W, strain CKA2, stronger effect = lower value 0.989 | locus YOR069W, strain VPS5, stronger effect = lower value 1.01 | locus YOR070C, strain gyp1, stronger effect = lower value 1.01 and 0.994 | locus YOR080W, strain dia2, stronger effect = lower value 1.03 and 0.985 | locus YOR083W, strain WHI5, stronger effect = lower value 1.01 and 0.997 | locus YOR106W, strain vam3, stronger effect = lower value 1.05 and 0.998 | locus YOR136W, strain idh2, stronger effect = lower value 0.992 | locus YOR144C, strain elg1, stronger effect = lower value 0.989 | locus YOR184W, strain ser1, stronger effect = lower value 1 | locus YOR231W, strain MKK1, stronger effect = lower value 1.03 and 1.05 | locus YOR265W, strain rbl2, stronger effect = lower value 1.03 and 0.995 | locus YOR270C, strain vph1, stronger effect = lower value 1.09 and 1.04 | locus YOR290C, strain snf2, stronger effect = lower value 1.04 and 0.997 | locus YOR316C, strain cot1, stronger effect = lower value 0.989 | locus YPL051W, strain arl3, stronger effect = lower value 1.02 and 0.975 | locus YPL078C, strain atp4, stronger effect = lower value 1.02 and 0.992 | locus YPL106C, strain sse1, stronger effect = lower value 1.03 and 0.946 | locus YPL240C, strain hsp82, stronger effect = lower value 1.02 and 0.997 | locus YPL241C, strain CIN2, stronger effect = lower value 0.997 | locus YPL256C, strain CLN2, stronger effect = lower value 0.996 and 1.06 | locus YPR119W, strain clb2, stronger effect = lower value 1 | locus YPR141C, strain kar3, stronger effect = lower value 0.992 | locus YPR163C, strain tif3, stronger effect = lower value 0.995 | locus YPR167C, strain met16, stronger effect = lower value 1 | strain wtn01, stronger effect = lower value 1.04
